{"source": "the antibiotic and cytotoxicity screens of Wong et al. (2023)", "note": "The whole screen tested about 39,000 compounds, of which about 3,300 (8.5%) were called active. This excerpt belongs to a sample that is enriched for actives."}
{"tested_on": "HepG2", "assay": "cytotoxicity call (relative viability < 0.9)", "conditions": "10 µM"}
{"smiles": "C[C@H]1CN([C@@H](C)CO)C(=O)c2c(c3ccccc3n2C)-c2ccccc2CO[C@H]1CN(C)Cc1ccc2c(c1)OCCN2C", "cytotoxicity call": "inactive"}
{"smiles": "Cc1noc(C)c1S(=O)(=O)Nc1cccc2c1O[C@@H](CN(C)S(C)(=O)=O)[C@@H](C)CN([C@H](C)CO)C2=O", "cytotoxicity call": "inactive"}
{"smiles": "COc1c(N2CC3CCCNC3C2)c(F)cc2c(=O)c(C(=O)O)cn(C3CC3)c12.Cl", "note": "(configuration not stated)", "cytotoxicity call": "inactive"}
{"smiles": "C[C@@H]1CN([C@@H](C)CO)C(=O)c2cc(C#C[C@@H](C)O)cnc2O[C@@H]1CN(C)C(=O)CN1CCOCC1", "cytotoxicity call": "inactive"}
{"smiles": "C[C@@H]1CN([C@H](C)CO)C(=O)c2cc(NC(=O)CCC(F)(F)F)ccc2O[C@@H](C)CCCCO[C@@H]1CN(C)Cc1ccncc1", "cytotoxicity call": "inactive"}
{"smiles": "COc1ccc(CN(C)C[C@@H]2OCCCC[C@H](C)Oc3ccc(NS(=O)(=O)c4ccc(Cl)cc4)cc3C(=O)N([C@@H](C)CO)C[C@H]2C)cc1", "cytotoxicity call": "active"}
{"smiles": "COc1ccc(CN(C)C[C@@H]2OCCCC[C@H](C)Oc3ccc(NC(=O)Nc4ccc5c(c4)OCO5)cc3C(=O)N([C@H](C)CO)C[C@H]2C)cc1", "cytotoxicity call": "inactive"}
{"smiles": "O=C(C[C@@H]1CC[C@H](NC(=O)CN2CCOCC2)[C@H](CO)O1)NCCc1ccccc1", "cytotoxicity call": "inactive"}
{"smiles": "CCC(=C/[C@H](C)C/C=C/C(C)=C/[C@@H](C)C(=O)[C@@H](C)[C@H](O)[C@@H](C)C/C(C)=C/C(=O)O)/C=C/[C@@H]1OC(=O)C=C[C@@H]1C", "cytotoxicity call": "active"}
{"smiles": "COc1ccc([Si](C)(C)[C@H]2[C@H](CC(=O)N(CCO)Cc3ccccc3)O[C@@]3(C(=O)N(Cc4cccc(N5CCOC5=O)c4)c4ccccc43)[C@@H]2C)cc1", "cytotoxicity call": "inactive"}
{"smiles": "C[C@@H]1CN([C@@H](C)CO)C(=O)Cc2cc(NS(=O)(=O)c3cn(C)cn3)ccc2O[C@@H]1CN(C)Cc1ccc(C(=O)Nc2ccccc2N)cc1", "cytotoxicity call": "inactive"}
{"smiles": "O=C(CN1CCOCC1)N[C@H]1CC[C@H](CCn2cc(C3CCCC3)nn2)O[C@@H]1CO", "cytotoxicity call": "inactive"}
{"smiles": "O=C(C[C@H]1C=C[C@@H](NC(=O)CN2CCOCC2)[C@H](CO)O1)NCCc1ccncc1", "cytotoxicity call": "inactive"}
{"smiles": "CCCNC(=O)N1C[C@@H](O)COC[C@H]2O[C@H](CC(=O)N3CCN(C)CC3)CC[C@@H]21", "cytotoxicity call": "inactive"}
{"smiles": "Cc1ccc(S(=O)(=O)N[C@@H](Cc2ccccc2)C(=O)NCCn2cc(-c3ccc(C(=O)NO)s3)nn2)cc1", "cytotoxicity call": "inactive"}
{"smiles": "O=C(NCc1nc2ccccc2[nH]1)C1=C[C@@H](c2ccc(C(F)(F)F)cc2)C[C@@H](OCc2ccc(CO)cc2)O1", "cytotoxicity call": "inactive"}
{"smiles": "C=CCN1C(=O)[C@@]2(O[C@@H](CCO)[C@H]([Si](C)(C)c3ccc(OC)cc3)[C@H]2C)c2cc(N(C=O)c3ccccc3)ccc21", "cytotoxicity call": "active"}
{"smiles": "C=C(C)C1CCC2(CO)CCC3(C)C(CCC4C5(C)CCC(O)C(C)(C)C5CCC43C)C12", "note": "(configuration not stated)", "cytotoxicity call": "active"}
{"smiles": "C[C@@H]1CCCCO[C@@H](CN(C)Cc2ccc(C(F)(F)F)cc2)[C@H](C)CN([C@H](C)CO)C(=O)c2cc(NS(=O)(=O)c3cccs3)ccc2O1", "cytotoxicity call": "active"}
{"smiles": "C[C@@H]1CN([C@@H](C)CO)C(=O)c2cc(NS(=O)(=O)c3ccccc3)ccc2O[C@@H](C)CCCCO[C@H]1CN(C)Cc1ccccc1", "cytotoxicity call": "inactive"}
{"smiles": "C[C@H]1CN([C@@H](C)CO)C(=O)c2cc(NS(=O)(=O)c3ccccc3)ccc2O[C@@H]1CN(C)CC1CC1", "cytotoxicity call": "inactive"}
{"smiles": "CCNC(=O)[C@H]1[C@H](CO)[C@H]2Cn3c(ccc(-c4ccc(OC)cc4)c3=O)[C@@H]1N2S(C)(=O)=O", "cytotoxicity call": "inactive"}
{"smiles": "C[C@@H]1CN([C@H](C)CO)C(=O)Cc2cc(NC(=O)Nc3ccc(C(F)(F)F)cc3)ccc2O[C@H]1CN(C)Cc1ccncc1", "cytotoxicity call": "inactive"}
{"smiles": "C[C@H]1CN([C@@H](C)CO)S(=O)(=O)c2ccc(C#Cc3ccncc3)cc2O[C@@H]1CN(C)C(=O)C1CCC1", "cytotoxicity call": "inactive"}
{"smiles": "COc1cc(/C=C/C(=O)O[C@H]2CC[C@]34C[C@]35CC[C@]3(C)[C@@H]([C@@H](C)CCC=C(C)C)CC[C@@]3(C)[C@@H]5CC[C@@H]4C2(C)C)ccc1O", "cytotoxicity call": "inactive"}
{"smiles": "COc1cccc(O)c1O", "cytotoxicity call": "active"}
{"smiles": "C[C@H]1CN([C@@H](C)CO)C(=O)CCCn2cc(nn2)CO[C@@H]1CN(C)C(=O)c1ccc(N2CCN(C)CC2)cc1", "cytotoxicity call": "active"}
{"smiles": "C[C@H]1CCCCO[C@@H](CN(C)Cc2ccc3c(c2)OCO3)[C@@H](C)CN([C@@H](C)CO)C(=O)c2cc(NC(=O)Nc3cccc4ccccc34)ccc2O1", "cytotoxicity call": "inactive"}
{"smiles": "COc1cccc(NC(=O)N(C)C[C@H]2Oc3cc(Br)ccc3S(=O)(=O)N([C@H](C)CO)C[C@H]2C)c1", "cytotoxicity call": "inactive"}
{"smiles": "Cc1[nH]c(=O)[nH]c(=O)c1CCC(=O)O", "cytotoxicity call": "inactive"}
{"smiles": "COc1ccc(C#Cc2ccc([C@H]3[C@H](CO)N4CCCCN(S(=O)(=O)c5cn(C)cn5)C[C@@H]34)cc2)cc1", "cytotoxicity call": "inactive"}
{"smiles": "C=CC[C@@H](CC(=O)N(CCO)Cc1ccccc1)C(=O)N[C@H](COC(=O)[C@@H](CC=C)Cc1ccc(F)cc1)C(C)(C)C", "cytotoxicity call": "inactive"}
{"smiles": "C[C@H]1CCCCO[C@H](CN(C)Cc2ccc(Cl)c(Cl)c2)[C@@H](C)CN([C@@H](C)CO)C(=O)c2cc(NC(=O)Nc3ccccc3)ccc2O1", "cytotoxicity call": "inactive"}
{"smiles": "COc1cccc(OC)c1OCCNCCO", "cytotoxicity call": "inactive"}
{"smiles": "Cc1noc(C)c1NC(=O)Nc1ccc2c(c1)CC(=O)N([C@H](C)CO)C[C@@H](C)[C@H](CN(C)Cc1ccc(C(=O)Nc3ccccc3N)cc1)O2", "cytotoxicity call": "inactive"}
{"smiles": "CC(C)CC#Cc1ccc2c(c1)O[C@@H](CN(C)C(=O)C1CCOCC1)[C@H](C)CN([C@@H](C)CO)S2(=O)=O", "cytotoxicity call": "inactive"}
{"smiles": "C[C@@H]1CN([C@H](C)CO)C(=O)c2cc(NC(=O)Nc3ccc(C(F)(F)F)cc3)ccc2O[C@H]1CN(C)Cc1ccccc1", "cytotoxicity call": "active"}
{"smiles": "COC(=O)CNC(=O)c1ccc(S(=O)(=O)N2CCOCC2)cc1", "cytotoxicity call": "inactive"}
{"smiles": "N[C@@H](Cc1ccc2nonc2c1)C(=O)O", "cytotoxicity call": "inactive"}
{"smiles": "C[C@@H]1CN([C@@H](C)CO)C(=O)c2cc(NC(=O)Nc3ccc(C(F)(F)F)cc3)ccc2O[C@@H](C)CCCCO[C@H]1CN(C)Cc1ccccc1", "cytotoxicity call": "active"}
{"smiles": "Cc1noc(C)c1NC(=O)Nc1ccc2c(c1)C(=O)N([C@H](C)CO)C[C@@H](C)[C@H](CN(C)C(=O)C1CCCCC1)OCCCC[C@@H](C)O2", "cytotoxicity call": "inactive"}
{"smiles": "C[C@@H]1CN([C@H](C)CO)C(=O)c2cc(NC(=O)C3CCCCC3)ccc2O[C@H]1CN(C)C(=O)Nc1cccc2ccccc12", "cytotoxicity call": "inactive"}
